According to PubChem BioAssay:
A number with no mark means an inactive call. Activity calls are given as the source filed them.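 The calls were made as follows: active = GFP response above 150% of the DMSO control; inconclusive = Fewer than 70 cells counted for a yeast strain; inactive = the rest.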

Assay: modulators of MEP2-GFP levels in yeast, confirmation, S. cerevisiae, flow cytometry GFP, cherry picks (AID 2272);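 also: ratio of well signal to plate DMSO mean so 100% equals DMSO level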
Conditions: S. cerevisiae MEP2-GFP strain, 3 h, at 10 µM, stronger effect = higher value

Compound | GFP response vs DMSO
O=C(COC(=O)c1n[nH]c2ccccc12)c1cccc(Br)c1 | 101%
Cc1c(C(=O)Nc2ccccc2)cnn1-c1ccccc1 | 105%
Oc1c(CN2CCN(c3ccccc3)CC2)cc(Br)c2cccnc12 | 153%
NC(=O)c1ccccc1-c1nc(-c2ccccc2)no1 | 109%
CC(C(=O)O)n1nc(-c2ccccc2)c2ccccc21 (stereo not given) | 99%
COc1cc(/C=C2/N=C(c3ccccc3)OC2=O)c(F)cc1OCc1ccccc1 | 101%
COc1ccc(-c2nn(-c3ccccc3)cc2C(=O)NC(=S)NNC(=O)c2ccncc2)cc1 | 101%
CCOC(=O)Cc1csc(NC(=O)CCCCCN2C(=O)c3cccc4cccc(c34)C2=O)n1 | 102%
COC(=O)c1ccc(/C=C/C(=O)c2cccc(OC)c2)cc1 | 105%
Cc1[nH][nH]c(=O)c1C(c1ccc(N(C)C)c(Br)c1)c1c(C)[nH][nH]c1=O | 104%
Cc1ccc(CCN2CC(C(=O)NCCCN(C)Cc3ccccc3)CC2=O)cc1 (stereo not given) | 101%
COc1ccc(NC(=O)C2CCN(S(=O)(=O)c3ccc(OC)c(OC)c3)CC2)c(OC)c1 | 107%
CN1CCc2c(sc3c2C(=O)NC(c2ccc4c(c2)OCO4)N3)C1 (stereo not given) | 106%
Nc1cccnc1S(=O)(=O)c1ccccc1 | 100%
N#Cc1ccccc1Cn1cc(/C=C/[N+](=O)[O-])c2ccccc21 | 98.8%
CN(c1ccccc1)S(=O)(=O)c1ccc(C(=O)Nc2nnc(-c3ccc(F)cc3)o2)cc1 | 149%
Cc1ccc(C)c(N2CCN(C(=O)c3ccccc3Br)CC2)c1 | 109%
CCOC(=O)C(=CNNc1cccc(Cl)c1)C(=O)OCC | 111%
O=C(c1ccccc1F)N1CCN(c2ccccc2)CC1 | 105%
O=C(C1CCN(Cc2nc(Cc3cccc(F)c3)no2)CC1)N1CCOCC1 | 100%

Compound | GFP response vs DMSO
COC(=O)c1ccc(/C=N\NC(=O)c2ccc(C)cc2Cl)cc1 | 102%
CCNC(=O)c1ccccc1-c1nc(-c2ccccc2Cl)no1 | 103%
O=C(OCC(=O)N1CCN(C(=O)c2ccco2)CC1)c1cc(-c2ccc(Cl)c(Cl)c2Cl)nc2ccccc12 | 117%
c1ccc(CSc2ccc(-c3ccccn3)nn2)cc1 | 114%
N#C/C(=C\c1c(N2CCCCCC2)nc2ccccn2c1=O)C(=O)NCc1ccco1 | 98.3%
Cc1ccc(Nc2c(-c3ccccn3)nc3ccc(C)cn23)cc1 | 108%
Cc1ccc(-c2csc3ncn(Cc4ccc(C(=O)O)cc4)c(=O)c23)cc1C | 105%
CCOC(=O)c1ccc(NC(=O)CCc2nc(-c3ccc(Cl)cc3)no2)cc1 | 98.3%
O=C(Nc1cc(Sc2ccccn2)cc([N+](=O)[O-])c1)c1ccc([N+](=O)[O-])cc1 | 110%
O=C1c2ccccc2C(=O)N1OS(=O)(=O)c1ccc(F)cc1 | 103%
Cc1ccc(N2CCN(C(=O)c3ccccc3Br)CC2)c(C)c1 | 98.3%
CCCc1[nH]nc2c1C1(C(=O)N(C(C)C)c3ccccc31)C(C#N)=C(N)O2 (stereo not given) | 106%
O=C1c2cccc3c([N+](=O)[O-])ccc(c23)C(=O)N1O | 404% (active)
COC(=O)Cn1nc(-c2ccccc2)c2cc(Cl)ccc21 | 109%
O=C1C(Cl)=C(NCCc2ccccc2)C(=O)N1CCc1ccccc1 | 112%
O=c1c(-c2ccc(Cl)cc2)[n+]([O-])c2ccccc2n1O | 112%
CCc1ccccc1OCc1nnc(N)s1 | 101%
Cc1ccc(/C=C2/SC(=S)N(C3CCCCC3)C2=O)o1 | 126%
O=C(Cn1cc(/C=C\[N+](=O)[O-])c2ccccc21)Nc1ccccc1 | 98.3%
Cc1nnc(NC(=O)c2ccc(S(=O)(=O)N3CCCCCC3)cc2)o1 | 101%
